PubChem BioAssay AID1159580 (chemical genetic matrix, 2015)
Values joined by “and” are separate entries in the source; they are usually repeats but may differ in a detail not shown here. Equal values may be shown once. Screen size: about 5,500 compounds; about 2,000 (36%) were called active. About 18% were inconclusive and are not listed. Cut-off read from the data, not from the text of the source: active = normalized growth mostly below about 0.91 (no sharp cut-off); inconclusive = no clear call, values can overlap the other calls; inactive = mostly above about 0.92. The list shows a part of the results.

Test: chemical genetic growth profiling, strain panel (AID 1159580);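 note: tested at 20 µM; growth read once vehicle control cultures reached saturation at 30 °C; 1 = growth at the plate median or of vehicle wells; lower values mean less growth of the strain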
Conditions: S. cerevisiae deletion strains, growth OD

Measured: normalized growth

N=C(N)N
inactive: locus YAL013W, strain DEP1, active compounds read low 1.01 | locus YAL021C, strain ccr4, active compounds read low 0.995 | locus YAL026C, strain drs2, active compounds read low 0.994 | locus YAL030W, strain snc1, active compounds read low 0.993 | locus YBL061C, strain skt5, active compounds read low 0.992 | locus YBR009C, strain hhf1, active compounds read low 1.01 | locus YBR021W, strain FUR4, active compounds read low 1.03 | locus YBR023C, strain chs3, active compounds read low 1.01 | locus YBR171W, strain sec66, active compounds read low 0.977 | locus YBR229C, strain ROT2, active compounds read low 0.999 | locus YBR231C, strain swc5, active compounds read low 0.98 | locus YBR279W, strain paf1, active compounds read low 0.993 | locus YCL011C, strain gbp2, active compounds read low 1.01 | locus YCL016C, strain dcc1, active compounds read low 1.01 | locus YCL029C, strain bik1, active compounds read low 0.963 | locus YCL061C, strain MRC1, active compounds read low 0.996 | locus YCL069W, strain vba3, active compounds read low 0.998 | locus YCR088W, strain abp1, active compounds read low 0.992 | locus YDL005C, strain med2, active compounds read low 0.987 | locus YDL035C, strain GPR1, active compounds read low 1.03 | locus YDL040C, strain nat1, active compounds read low 1 | locus YDL074C, strain BRE1, active compounds read low 1.01 | locus YDL101C, strain DUN1, active compounds read low 0.991 | locus YDL134C, strain PPH21, active compounds read low 1.01 | locus YDL185W, strain tfp1, active compounds read low 0.968 | locus YDL192W, strain arf1, active compounds read low 0.982 | locus YDR001C, strain nth1, active compounds read low 0.994 | locus YDR069C, strain doa4, active compounds read low 0.983 | locus YDR101C, strain arx1, active compounds read low 0.994 | locus YDR137W, strain rgp1, active compounds read low 1 | locus YDR150W, strain NUM1, active compounds read low 0.992 | locus YDR159W, strain sac3, active compounds read low 0.929 | locus YDR162C, strain NBP2, active compounds read low 0.996 | locus YDR195W, strain ref2 0.943 | locus YDR297W, strain sur2, active compounds read low 0.993 | locus YDR318W, strain mcm21, active compounds read low 0.981 | locus YDR334W, strain swr1, active compounds read low 0.992 | locus YDR335W, strain msn5, active compounds read low 1.06 | locus YDR388W, active compounds read low 0.972 | locus YDR392W, strain spt3, active compounds read low 0.875 | locus YDR502C, strain sam2, active compounds read low 0.999 | locus YEL003W, strain gim4, active compounds read low 0.992 | locus YEL037C, strain rad23, active compounds read low 0.998 | locus YEL061C, strain CIN8 (second series), active compounds read low 1 | locus YEL061C, strain CIN8, active compounds read low 0.996 | locus YER015W, strain faa2, active compounds read low 0.999 | locus YER016W, strain bim1, active compounds read low 0.997 | locus YER110C, active compounds read low 0.976 | locus YER111C, strain swi4, active compounds read low 0.998 | locus YER155C, strain BEM2 (second series), active compounds read low 0.976 | locus YER155C, strain BEM2, active compounds read low 1 | locus YER167W, strain BCK2, active compounds read low 1.02 | locus YFR010W, strain ubp6, active compounds read low 0.995 | locus YGL078C, strain dbp3, active compounds read low 1 | locus YGL086W, strain mad1, active compounds read low 1.01 | locus YGL167C, strain pmr1, active compounds read low 1 | locus YGL173C, strain kem1, active compounds read low 0.987 | locus YGL227W, strain vid30, active compounds read low 0.991 | locus YGL240W, strain doc1, active compounds read low 0.999 | locus YGL248W, strain PDE1, active compounds read low 1 | locus YGL253W, strain hxk2, active compounds read low 1 | locus YGR078C, strain PAC10, active compounds read low 0.997 | locus YGR135W, strain pre9, active compounds read low 1 | locus YGR229C, strain SMI1, active compounds read low 1.04 | locus YGR252W, strain gcn5, active compounds read low 1.13 | locus YHR013C, strain ard1, active compounds read low 1.01 | locus YHR027C, strain rpn1, active compounds read low 1.01 | locus YHR030C, strain SLT2, active compounds read low 1 and 1.05 | locus YHR079C, strain IRE1 (second series), active compounds read low 0.977 | locus YHR079C, strain IRE1, active compounds read low 1.03 | locus YHR094C, strain hxt1, active compounds read low 0.974 | locus YHR129C, strain ARP1, active compounds read low 0.992 | locus YHR142W, strain chs7, active compounds read low 1.02 | locus YHR200W, strain rpn10, active compounds read low 0.992 | locus YIL066C, strain RNR3, active compounds read low 0.994 | locus YIL073C, strain SPO22, active compounds read low 0.9 | locus YIL125W, strain kgd1, active compounds read low 0.991 | locus YIR030C, strain dcg1, active compounds read low 0.99 | locus YJL092W, strain hpr5, active compounds read low 0.999 | locus YJL095W, strain BCK1 (second series), active compounds read low 0.998 | locus YJL095W, strain BCK1, active compounds read low 0.993 and 1.05 | locus YJL115W, strain asf1, active compounds read low 0.99 | locus YJL129C, strain trk1, active compounds read low 0.985 | locus YJL134W, strain LCB3, active compounds read low 0.997 | locus YJL154C, strain vps35, active compounds read low 0.994 | locus YJL164C, strain tpk1, active compounds read low 1.01 | locus YJL166W, strain qcr8, active compounds read low 1.01 | locus YJL168C, strain set2, active compounds read low 0.975 | locus YJL187C, strain SWE1 (second series), active compounds read low 0.946 | locus YJL187C, strain SWE1, active compounds read low 0.993 | locus YJR043C, strain POL32, active compounds read low 0.999 | locus YJR066W, strain TOR1, active compounds read low 0.957
